# Screening results as filed in PubChem.
# HIV TAR-Tat = HIV-1 TAR-Tat binding disruption; HIV-1 TAR RNA, Tat peptide displacement FRET; active compounds read high; actives 0.6% (n = 100,000); AID 1259389; z-score (concentration not given with the values); active = z-score of 3 or more in at least 2 runs
# CDC25B CDK2 inh = human CDC25B-CDK2/CyclinA binding inhibition; P30305+P24941; actives 0.72% (n = 94,000); AID 1259370; HTRF CDC25B-CDK2/CyclinA binding, anti-His/anti-Flag; active compounds read high; z-score (no concentration beside the values); in the data active = z-score above about 3.2
# Starred values were filed as active, the others as inactive; nt = no result given. Most compounds without a hit are left out; they make up all but 0.9% or so of the library.
SMILES,HIV TAR-Tat,CDC25B CDK2 inh
COc1cc(C2CC(=O)N3CN(c4ccc(F)cc4)CSC3=C2C#N)ccc1O (stereo not given),29*,3.3*
CC(=O)N1CCOc2ccc(S(=O)(=O)N3CCC(C(=O)NC4CCC(C)CC4)CC3)cc21 (stereo not given),3.6,nt
Cc1cc(C)n(-c2cc(NC3CCCCC3)ncn2)n1,-0.29,nt
COc1cc(C2Nc3cccc4cccc(c34)N2)cc(OC)c1OC,nt,-1.4
Cn1cc(NC(=O)NC2CCCCC2)c2ccccc2c1=O,0.91,19*
CC(C)NC(=O)Cn1c(=O)c2cccn2c2ccc(F)cc21,0.2,nt
CCOc1cc(C2C3=C(CCCC3=O)NC3=C2C(=O)CCC3)cc(Cl)c1O,0.23,16*
Oc1ccc(/C=C/c2ccc(/C=C/c3ccc(O)cc3)c(Br)c2)cc1,nt,-0.23
O=S(=O)(CCN(CC1CCCO1)S(=O)(=O)c1ccc(Cl)cc1)N1CCNCC1 (stereo not given),1.5,nt
Cc1nn(C(C)C(=O)NCCc2c[nH]c3ccccc23)c(=O)c2c1sc1ccccc12 (stereo not given),2.5,-1.7
O=C1c2ccccc2C(=O)c2c1ccc(C(=O)O)c2[N+](=O)[O-],nt,-0.12
COC(=O)c1ccc(C2Nc3ccc(OC)cc3C3C=CCC32)cc1 (stereo not given),0.02,-0.39
CCn1cnc2cc(NCc3nc4ccccc4n3Cc3ccccc3)ccc21,1.9,13*
Cc1nc2ccccn2c(=O)c1Cc1nnc(SCC(=O)Nc2ccc(Cl)cc2)n1C,-0.6,-0.52
CCCCN(C)CCNS(=O)(=O)c1cc(Br)cc2c1N(C(=O)CC)CC2,nt,0.85
O=C(CCc1nnc2ccc(NCc3ccc4c(c3)OCO4)nn12)N1CCOCC1,1.9,nt
CC(C)OCCCNC(=O)c1ccc2c(=O)[nH]c3c(C(=O)NC4CCCC4)sc(=S)n3c2c1,2.1,nt
c1ccc(-c2noc(-c3cccc4ccccc34)n2)nc1,0.01,12*
CN(C)CCCNc1cc(N2CCN(c3ccc(F)cc3)CC2)c2noc3c2c1C(=O)c1ccccc1-3,28*,7.4*
CCOC(=O)C1CCN(C(=O)c2cc3c(s2)-c2ccc(Cl)cc2SC3)CC1,1.1,-1.3
COc1cccc(C2CC(=O)N3CN(Cc4ccco4)CSC3=C2C#N)c1 (stereo not given),-0.78,15*
O=C1c2cccc3c(N4CCOCC4)ccc(c23)C(=O)N1c1cccc(O)c1,-7.6,-0.44
O=c1cc(-c2cc(O)c(O)c(O)c2)oc2cc(O)cc(O)c12,10*,nt
COc1cc2[nH]c(=O)n(CC3CCCO3)c(=O)c2cc1OC (stereo not given),0.14,-0.72
Cc1cc(-c2ccc(C(C)C)c(S(=O)(=O)NCCc3nc4ccccc4[nH]3)c2)on1,-0.83,nt
SMILES,HIV TAR-Tat,CDC25B CDK2 inh
Cc1cccc(CSc2nc3c(c(=O)[nH]2)C(c2cc(C)ccc2C)CC(=O)N3)c1 (stereo not given),0.54,0.55
CCn1c2ccccc2c2cc(CN3CCN(Cc4cccc(OC)c4)CC3)ccc21,nt,6.7*
O=C(Cc1ccccc1)Nc1nn2c(-c3ccccc3)nnc2s1,1.4,-1.3
CCN(Cc1cc(=O)n2c(C)csc2n1)c1ccccc1,5.1*,nt
CCN(CC)c1ccc(C2CC(=O)C3=C(C2)Nc2ccccc2NC3c2ccco2)cc1 (stereo not given),25*,1.2
N[C@@H](Cc1ccc([N+](=O)[O-])cc1)C(=O)O,nt,-1.5
O=C(Oc1cc(OC(=O)c2ccccc2)c2c(c1)O[C@H](c1ccc(OC(=O)c3ccccc3)c(OC(=O)c3ccccc3)c1)[C@@H](OC(=O)c1ccccc1)C2)c1ccccc1,-0.12,nt
CNC(=O)c1c(NC(=O)Cc2cccc3ccccc23)sc2c1CCC2,0.33,nt
Cc1noc2ncnc(N3CCCC(C(=O)NCCCN4CCN(C)CC4)C3)c12 (stereo not given),1.1,nt
CCN1CCCC1CNC(=O)Cn1ncc2c3ccccc3n(C)c2c1=O (stereo not given),1.8,-1.8
COc1ccc(C2CC(=O)Nc3nc(SCc4ccccc4)[nH]c(=O)c32)cc1Br (stereo not given),0.73,-0.72
Cc1ccc(N2CCN(c3nc4ccccc4n4c(C)nnc34)CC2)c(C)c1,1.4,-0.89
CC(=O)Oc1cc2c(C(=O)NCC3CCCO3)c(C)oc2c2ccccc12 (stereo not given),1.3,2.3
O=C(O[C@@H]1Cc2c(O)cc(O)cc2O[C@@H]1c1ccc(O)c(O)c1)c1cc(O)c(O)c(O)c1,29*,nt
Cc1sc2ncn(CC(=O)N3CCCCC3C)c(=O)c2c1S(=O)(=O)N1CCN(C)CC1 (stereo not given),nt,17*
Cc1ccccc1N1CSC2=C(C#N)C(c3cccs3)CC(=O)N2C1 (stereo not given),0.89,5.1*
Cc1cc(C(=O)C(=O)Nc2nncs2)c(C)n1-c1ccccc1,6.9,-2.4
CCOc1cc(C2Nc3ccccc3-n3cc4c(=O)n(C)c(=O)n(C)c4c32)ccc1O (stereo not given),2.2,-1.3
Cc1ccc(S(=O)(=O)Nc2ccc(O)c3ncccc23)cc1,0.89,15*
COC(=O)C1=C(C(=O)OC)SC(=C2C(=S)C(C)(C)Nc3cc(C)ccc32)S1,1.5,13*
O=C(NCCCN1CCN(c2ccccc2)CC1)Nc1ccc(F)cc1F,2.1,-1.5
O=C(NCCCN1CCN(c2ccc(F)cc2)CC1)NCc1noc2ccccc12,0.02,nt
CCC(C)NC(=O)Cn1cc(S(=O)(=O)NC)c(S(=O)(=O)NC)c1 (stereo not given),-1.4,nt
CN1CCN(c2nc(N(C)C)nc(N)c2[N+](=O)[O-])CC1,1.6,nt
COc1ccc(-c2nc3c(c(=O)[nH]2)Cc2cc(Cl)ccc2O3)cc1O,1.6,-1.2
SMILES,HIV TAR-Tat,CDC25B CDK2 inh
COc1cc(C(=O)Nc2ccc(F)c(F)c2)nc2ccc(Cl)cc12,1.1,-1.4
Cc1cc(-c2ccc(=O)[nH]n2)cc(S(=O)(=O)N2CCN(c3ccccc3)CC2)c1C,1.9,nt
Cc1ccc(CNC(=O)C2=Cc3sc(C)c(C)c3CS2)cc1,0.81,nt
COc1ccc(Oc2ccc([N+](=O)[O-])c3nonc23)cc1,nt,12*
CCc1ccc(S(=O)(=O)Nc2cc3c4c(oc3c3ccccc23)CCCC4=O)cc1,nt,18*
CN(C)c1ccc(NC(=O)CCCC(=O)O)cc1,1.7,-4.2
CCN(CC)c1ccc(NC(=O)CSc2ccsc2[N+](=O)[O-])c(C)c1,12*,3.8
CCCN(CCC)C(=O)CSc1nc2ncccc2o1,0.94,nt
CCC(C)NC(=O)CCS(=O)(=O)c1cc2c(cc1Cl)NC(=O)CO2 (stereo not given),2.8,nt
CCN(Cc1cc(=O)n2ccsc2n1)c1ccc(OC)cc1,-0.88,nt
Cc1cccc(N2CSC3=C(C#N)C(c4ccccc4)CC(=O)N3C2)c1 (stereo not given),-1.1,5.2*
O=C(CCc1nc2sc3c(c2c(=O)[nH]1)CCCCC3)N1CCN(c2ncccn2)CC1,2.5,nt
CN(C)c1ccc(C2Nc3cccc4cccc(c34)N2)cc1,1.5,-0.66
Cc1ccc(-c2[nH]nc3nc(-c4ccc(O)c(O)c4)cc(C(=O)O)c23)cc1,20*,-0.27
CC(C)NC[C@H](O)c1ccc(O)c(O)c1,nt,0.23
O=C(NCCSCc1ccco1)c1ccc2c(c1)nc1n2CCCCC1,1.2,nt
O=c1cc(-c2ccccc2)[nH]c(=S)[nH]1,nt,-1.1
CCC(=O)Nc1nc2c(s1)CC(C(C)(C)C)CC2 (stereo not given),0.69,1.5
O=C(Cc1csc2nc(-c3ccc(F)cc3)cn12)N1CCCC1,1.1,nt
